# According to PubChem BioAssay (NCI):
# The panel holds about 83,000 compounds, 20% with a hit somewhere; the sample as a whole holds those more often.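 Results are percent growth after 48 hours of single-concentration exposure. 100 means growth as in untreated cells, lower positive values show inhibition; negative values down to -100 show cell death.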 Active and inactive are the calls of the source. How the source made its calls: active means growth percent below 10; inactive means the rest.
# Tested on: LOX IMVI melanoma
# Experiment: NCI-60 one-dose screen, 48 h (100 = growth as untreated, 0 = no growth, -100 = all killed)
# Details: 10 µM unless noted
row,SMILES,growth
1,C=C(C=O)[C@@H]1CC[C@]2(C)[C@H](CC=C3[C@H]4[C@@H](C)[C@H](C)CC[C@]4(C(=O)OC)CC[C@]32C)[C@@]1(C)CCC#N,-86.1% (active)
2,COc1ccc([C@@H]2c3[nH]c4ccccc4c3C[C@H]3C(=O)N(C4CCN(CC5CCCCC5)CC4)CC(=O)N23)c(OC)c1,54.3% (inactive)
3,c1ccc(C(c2nc3ncncc3[nH]2)N2CSc3nc4ncncc4n3C2)cc1 (stereo unspecified),13.2% (inactive)
4,Cc1occc1-c1nc2s/c(=C/c3ccc(-c4cc(C(F)(F)F)ccc4Cl)o3)c(=O)n2n1,101% (inactive)
5,CNCc1cccc2c1OCCCCCCC(C)(O)CC(C)(C)S(=O)(=O)c1ccc(cc1)-c1cnc(N)c(n1)C(=O)N2 (stereo unspecified),-59.4% (active)
6,CS(=O)(=O)c1ncc(-c2ccccc2)cn1,84.6% (inactive)
7,CCOC(=O)c1c(N)c(C#N)cn1-c1cc(OC)c(OC)c(OC)c1,97.8% (inactive)
8,CCCCCc1ccc(S(=O)(=O)Nc2cc(-c3csc(NC(=O)CN4CCN(C)CC4)n3)ccc2OC)cc1,-94% (active)
9,Cc1nc2ncc(-c3ccc4ncnc(NCc5ccccc5)c4c3)cc2[nH]1,41.3% (inactive)
10,C=C(C=O)[C@@H]1CC[C@]2(COC(C)=O)CC[C@]3(C)C(CC[C@@H]4[C@@]5(C)CC[C@H](OC(C)=O)C(C)(C)[C@@H]5CC[C@]43C)[C@@H]12 (stereo partly specified),-83.6% (active)
11,Cc1ccc(S(=O)(=O)N(CC[C@@H]2C[C@H]2c2cc3ccccc3o2)S(=O)(=O)c2ccc(C)cc2)cc1,95.1% (inactive)
12,COC(=O)c1ccc(NC2=C/C(=N/S(=O)(=O)c3ccc(C(=O)O)cc3)c3ccccc3C2=O)cc1,-65% (active)
13,O=C(CCn1c[n+](CC(=O)c2ccc(F)cc2)c2ccccc21)Nc1cccc2cccnc12,84.6% (inactive)
14,CC1(C)CC[C@]2(C(=O)O)CC[C@]3(C)C(=CC[C@@H]4[C@@]5(C)CC/C(=N\OCCC#N)C(C)(C)[C@@H]5CC[C@]43C)[C@@H]2C1,91.8% (inactive)
15,COc1ccc([C@@H]2[C@@H](O)C(=O)N2c2cc(OC)c(OC)c(OC)c2)cc1F,-4.8% (active)
16,CCOC(=O)c1c(Nc2ccccc2)nn2c(-c3ccccc3)ccnc12,83% (inactive)

row,SMILES,growth
1,Cc1cc(C)c2sc(=O)n(Cc3nnc(SCCC(=O)O)o3)c2n1,99.2% (inactive)
2,C=CCn1c(SCC(=O)Nc2ccc(C(=O)/C=C/c3cccc([N+](=O)[O-])c3)cc2)nnc1-c1c[nH]c2ccccc12,31.1% (inactive)
3,Cc1ccc(NC(=O)N[C@@H](Cc2cc(F)cc(F)c2)C(=O)NC2C(=O)N3C[C@H](O)C[C@H]3C(=O)N3CCCC[C@H]3C(=O)N[C@@H](CO)C(=O)N3C[C@H](C)C[C@H]3C(=O)O[C@H]2C)c(F)c1 (stereo partly specified),28.1% (inactive)
4,C#C[C@]1(O)CC[C@H]2[C@@H]3CC=C4c5sc(-c6ccc7c(c6)OCO7)nc5CC[C@]4(C)[C@H]3CC[C@@]21C,-40.1% (active)
5,CCCCCc1ccc(S(=O)(=O)Nc2cccc(-c3csc(NC(=O)CN4CCN(C)CC4)n3)c2)cc1,-58% (active)
6,CCCn1cnc2c(c1=N)C(c1ccc(F)cc1)c1sc3c(CC)cccc3c1O2 (stereo unspecified),5.54% (active)
7,O=C(NCCn1ccnc1)c1ccc(-c2nc3ccc4[nH]ncc4c3c3c2CCCC3)cc1,66.3% (inactive)
8,COc1cccc(O)c1/C=C(/C)c1ccc2c(OC)cccc2[o+]1,83.9% (inactive)
9,NS(=O)(=O)c1ccc(-n2cc(CN3CCCCC3)nn2)cc1,101% (inactive)
10,O=S(=O)(NCCNc1nccc(-n2cnc3ccccc32)n1)c1ccc(Cl)cc1,93.5% (inactive)
11,COC(=O)C1(C)CCC[C@]2(C)[C@H]3C[C@H]4C(C(C)C)=C[C@]3(CC[C@@H]12)[C@H]1[C@@H]4[C@@H](OC(=O)c2ccco2)CC[C@@H]1OC(=O)c1ccco1 (stereo partly specified),111% (inactive)
12,CCCn1cnc2c(c1=N)C(c1ccc(OC)cc1)c1sc3c(C)cccc3c1O2 (stereo unspecified),25.1% (inactive)
13,COc1cc(-c2nn(C(C)(C)C)cc2-c2ccnc(NCCCNS(=O)(=O)c3cccc(F)c3)n2)ccc1Cl,67.2% (inactive)
14,CC1(C)CC[C@]2(CN)CC[C@]3(C)C(=CC[C@@H]4[C@@]5(C)CCCNC(C)(C)[C@@H]5CC[C@]43C)[C@H]2C1,81.9% (inactive)
15,NC(=O)c1cccc(C#CCNC[C@H]2C[C@@H](n3ccc4c(Cl)ncnc43)[C@H](O)[C@@H]2O)c1,101% (inactive)
